Assay outcomes as filed in PubChem BioAssay.
PostGolgi yeast: growth inhibition of a yeast mutant, post-Golgi transport screen; post-Golgi transport phenotypic cell assay; inhibition, % at 10 µM; hit rate 0.9% among 98,000;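 note: yeast cells grown in 1536-well plates; yeast grown about 18 h at 30C before absorbance read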
CYP2C9 inhib: blocks human cytochrome P450 2C9 | hit rate 20% among 96,000 | CYP2C9 Supersomes, luciferin-H conversion, luminescence | inhibition, % at 5 µM | P11712;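 active = blocking of liver enzyme CYP2C9 beyond about 50% at 5 µM, limit read from the data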
CYP2C9 activ: activators of human CYP2C9; AID 1024; recombinant CYP2C9, luciferin-H conversion, luminescence; stronger effect = higher value; factor 1 = untreated enzyme, 0 = blocked; hit rate 1.4% among 96,000; activation factor at 5 µM;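 active = activation factor of 2 or more for CYP2C9 at a 5 µM dose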
CYP2C19 inh: blocks human cytochrome P450 2C19 | hit rate 21% among 96,000 | P33261 | inhibition, % at 5 µM | CYP2C19 Supersomes, luciferin-H EGE luminescence, 30 min;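 active = CYP2C19 inhibition above a set limit at 5 µM in the primary screen, cut at about 50% in these data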
Target sequence (P33261 whole entry, looked up): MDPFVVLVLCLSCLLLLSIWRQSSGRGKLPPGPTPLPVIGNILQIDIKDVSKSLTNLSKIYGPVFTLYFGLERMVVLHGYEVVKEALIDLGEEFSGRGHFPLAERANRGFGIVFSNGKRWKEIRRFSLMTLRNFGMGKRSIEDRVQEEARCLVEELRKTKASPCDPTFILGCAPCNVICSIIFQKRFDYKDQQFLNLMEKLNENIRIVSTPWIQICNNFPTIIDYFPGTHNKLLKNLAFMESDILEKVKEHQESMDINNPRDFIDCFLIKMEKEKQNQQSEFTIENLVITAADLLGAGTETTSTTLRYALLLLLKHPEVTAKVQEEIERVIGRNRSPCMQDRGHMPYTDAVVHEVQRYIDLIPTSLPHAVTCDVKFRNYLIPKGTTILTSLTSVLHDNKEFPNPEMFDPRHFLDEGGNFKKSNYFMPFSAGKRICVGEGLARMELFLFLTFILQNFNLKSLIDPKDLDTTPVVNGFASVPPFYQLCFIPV
PostGolgi ctrl: yeast control strain growth, post-Golgi counter-screen; efflux-deficient yeast background strain, growth absorbance A615, 16 h; inhibition, % at 10 µM; hit rate 5% among 98,000
CYP2C19 activ: activators of human cytochrome P450 2C19; recombinant CYP2C19, luciferin-H EGE luminescence; stronger effect = higher value; 0 = fully inhibited enzyme, 1 = untreated enzyme; 96,000 tested, under 10 active; P33261; activation factor at 5 µM;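 active = activation factor of at least 2 at 5 µM in the primary screen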
Large screens that a line does not name were inactive. Sampled rows, rich in hits. Any-hit rate of the full collection: about 32%. Cut-off read from the data, not from the text of the source, unless noted: active = inhibition above about 30%; inactive = the rest.

COc1ccccc1N1CCN(C(=O)c2ccc(Cl)c(S(=O)(=O)NCc3ccco3)c2)CC1	CYP2C9 inhib 77.4, CYP2C19 inh 69.6
Nc1cccnc1Sc1cc(Cl)cc(Cl)c1	none
CC(C)(C)C(=O)Nc1ccc(Oc2ccc3c(c2)C(=O)N(c2ccc(O)cc2)C3=O)cc1	none
Cc1ccc(S(=O)(=O)NCCc2ccccc2)cc1	CYP2C9 inhib 64.9, CYP2C19 inh 96.5
Cc1nc(SCC(=O)NC2CCCC2)[nH]c(=O)c1Cc1ccccc1	none
O=C(Nc1nncs1)c1c(F)c(F)c(F)c(F)c1F	none
Cc1ccc(-n2c(SCC(=O)Nc3ccc4c(c3)OCCO4)nnc2-c2ccco2)cc1	none
O=S(=O)(c1ccccc1)N1CCN(S(=O)(=O)c2ccccc2)C1	CYP2C9 inhib 66.9, CYP2C19 inh 93.9
Oc1ccc(-c2cn3c(n2)SCC3)cc1O	none
COc1ccc(C(=O)Nc2cc(OC)cc(OC)c2)cc1	CYP2C19 inh 86
CCNC(=O)CC1SC(=Nc2ccccc2C)N(C)C1=O (stereo not drawn)	none (no result: CYP2C9 inhib, CYP2C9 activ, CYP2C19 inh, CYP2C19 activ)
Cc1ccc(NC(=O)C2CC(=O)OC23CCOC(C)(C)C3)cc1 (stereo not drawn)	CYP2C19 inh 66
CC(C)CCN1C(=O)c2ccccc2C1C(=O)NCc1cccnc1 (stereo not drawn)	CYP2C19 inh 61.6
CCN(CC)S(=O)(=O)c1ccc(NC(=O)Cn2cnc3ccccc3c2=O)cc1	CYP2C9 inhib 67.2
C=CCC(C=C)S(=O)(=O)c1ccc(C)cc1 (stereo not drawn)	CYP2C19 inh 86.7
CC(=O)NCc1nc2ccccc2n1C(C)C	none
COC(=O)CSc1nnc(-c2cccs2)n1-c1ccc(Cl)cc1	CYP2C19 inh 81
CCN=c1scc(-c2ccc3c(c2)NC(=O)CO3)n1N=C1CCCC1	CYP2C19 inh 54
CCOc1ccccc1-c1nc(-c2ccc(NC(=O)c3ccc(Br)o3)cc2)no1	CYP2C19 inh 76.9
CCOC(=O)C1CCCN(C(=O)C(C)Oc2ccc(Cl)cc2Cl)C1 (stereo not drawn)	CYP2C9 inhib 51.0
Cc1ccc(-c2nnc(N3CCN(C(=O)COc4ccccc4)CC3)c3ccccc23)cc1	CYP2C9 inhib 86.8, CYP2C19 inh 79.3, PostGolgi ctrl 49.6
C=CCn1c(=O)c2c3c(sc2n2c(Nc4ccc(C(=O)OCC)cc4)nnc12)CCCC3	none
C=CCSc1nnc(NC(=O)c2ccc(Cl)nc2)s1	none
Cc1cccc(N=C2Sc3nc4c(C)c(C)ccc4cc3CN2CCN2CCOCC2)c1	PostGolgi yeast 45.8, PostGolgi ctrl 97.5
COc1ccc(C2NC(=O)c3ccccc3O2)c(OC)c1OC (stereo not drawn)	CYP2C9 inhib 70, CYP2C19 inh 85
O=C1NCCN1C(=O)c1ccco1	none
O=C(NCCc1ccccc1)C1CCN(S(=O)(=O)c2cccc3nonc23)CC1	CYP2C9 activ 2.3
C/C=C/COC(=O)c1[nH]c2c(c1C)C(=O)CC(c1ccco1)C2 (stereo not drawn)	none
O=C(O)CSCC(=O)Nc1ccc(S(=O)(=O)N2CCCCC2)cc1	none
CCCCNC(=O)COC(=O)c1cc2c(C)nn(-c3ccccc3)c2s1	CYP2C9 inhib 78, CYP2C19 inh 51
COc1ccc(-c2nnc(CSc3ncnc4sc5c(c34)CCC5)o2)cc1OC	CYP2C9 inhib 53.1 (no result: PostGolgi yeast, PostGolgi ctrl)
Cn1nnnc1SCCNCc1ccncc1	none
CCCc1nc(SCC(=O)NCc2ccco2)c2c(=O)n(C)c(=O)n(C)c2n1	none
COc1ccc(-c2nn(C)c(=O)c3ccccc23)cc1NC(=O)Cn1nc(C)c2ccccc2c1=O	CYP2C9 inhib 57.6
C(=C\c1ccccc1)/CSc1nnc(-c2ccccn2)n1Cc1ccco1	PostGolgi ctrl 45
COC(=O)C(NC(C)=O)(Nc1ccc(Br)cn1)C(F)(F)F (stereo not drawn)	CYP2C19 inh 82
O=C1CCN(S(=O)(=O)c2ccccc2)N1	none
Clc1cccc(NCc2nnc(SCc3ccccc3)o2)c1	CYP2C9 inhib 83, CYP2C19 inh 82
CCN(CC)c1ncnc2c1[nH]c1ccccc12	none
